From PubChem BioAssay (EPA / NIEHS)
The source made the active and inactive calls. The calls were made as follows: active = hit-call score of the fitted dose curve at least 0.9, where 1 is the maximum; inactive = score below 0.9.

What was measured:
[1] = ATG_GRE_CIS: Attagene CIS-FACTORIAL HepG2 Assay for human Glucocorticoid Response Elements (GRE) (AID 2282947); conditions: HepG2 GRE cis-reporter, Attagene multiplex mRNA; actives raise or lower the signal
Outline: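 Assay uses human hepatoma HepG2 cells transfected with cis-promoter reporter units, exposed 24 h. mRNA from reporters detected by RT-PCR plus capillary electrophoresis; DMSO serves as negative control and baseline.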

[2] = ATG_ISRE_CIS: Attagene CIS-FACTORIAL HepG2 Assay for human Interferon Regulatory Factor 1 (IRF1) binding to an Interferon-Stimulated Response Element (ISRE) (AID 2282948); conditions: HepG2 ISRE cis-reporter (Attagene), mRNA transcription readout; actives raise or lower the signal
Outline: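 HepG2 cells transiently transfected with multiplexed cis-promoter reporter units; after 24 h compound exposure, reporter mRNA quantified by RT-PCR, FAM labelling, HpaI digestion and capillary electrophoresis. Bidirectional fit versus DMSO baseline.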

[3] = ATG_M_32_CIS: Attagene CIS-FACTORIAL HepG2 Assay for M32 Transcription Factor (Internal Marker) (AID 2282949); conditions: HepG2 Attagene cis-factorial M32 reporter, mRNA; actives raise or lower the signal;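 also: background control marker of the multiplexed CIS panel rather than a real target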
Outline: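 Following 24 h chemical exposure of HepG2 cells transiently expressing cis-promoter reporter constructs, reporter transcript levels were determined by RT-PCR with fluorescent labelling and capillary electrophoresis, then fitted bidirectionally against DMSO.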

[4] = ATG_M_06_CIS: Attagene CIS-FACTORIAL HepG2 Assay for M06 Transcription Factor (Internal Marker) (AID 2282950); conditions: HepG2 Attagene CIS-FACTORIAL M06 internal marker reporter; actives raise or lower the signal
Outline: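 HepG2 liver cells, 24 h exposure. Reporter transcripts from transfected cis-element constructs quantified by RT-PCR/capillary electrophoresis fluorescence. Bidirectional curve fit against DMSO.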

[5] = biological target: Hepatocyte nuclear factor 6 (Homo sapiens) (UniProt Q9UBC0); experiment: ATG_HNF6_CIS: Attagene CIS-FACTORIAL HepG2 Assay for human Hepatocyte Nuclear Factor 6 (HNF6) (AID 2282952); conditions: HepG2 Attagene cis-factorial HNF6 reporter transcription; actives raise or lower the signal
Chain of Hepatocyte nuclear factor 6 (Homo sapiens) (Q9UBC0 whole entry, looked up, the tested form may be a part): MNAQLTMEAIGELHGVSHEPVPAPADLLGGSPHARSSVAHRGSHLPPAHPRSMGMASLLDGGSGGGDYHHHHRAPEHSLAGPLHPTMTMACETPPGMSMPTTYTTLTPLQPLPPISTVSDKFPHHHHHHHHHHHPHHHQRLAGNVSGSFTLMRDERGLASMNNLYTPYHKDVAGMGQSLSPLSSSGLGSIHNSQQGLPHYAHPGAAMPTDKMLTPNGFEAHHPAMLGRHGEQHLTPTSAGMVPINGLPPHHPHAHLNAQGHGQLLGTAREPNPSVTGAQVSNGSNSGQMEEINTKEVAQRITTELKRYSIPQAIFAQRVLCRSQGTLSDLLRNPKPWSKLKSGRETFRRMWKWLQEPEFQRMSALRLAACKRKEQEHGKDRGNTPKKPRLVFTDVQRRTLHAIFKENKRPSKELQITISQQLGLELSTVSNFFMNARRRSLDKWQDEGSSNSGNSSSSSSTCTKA
Outline: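 HepG2 cells transiently transfected with cis-element-driven multiplexed reporter units measuring endogenous transcription factor activity. After 24 h exposure, reporter mRNA quantified by RT-PCR, FAM-labelled fragments and capillary electrophoresis; bidirectional fitting versus DMSO.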

[6] = biological target: Heat shock factor protein 1 (Homo sapiens) (UniProt Q00613); experiment: ATG_HSE_CIS: Attagene CIS-FACTORIAL HepG2 Assay for human Heat Shock Transcription Factor 1 (HSE) (AID 2282953); conditions: HepG2 HSE cis-reporter, Attagene RNA transcription; actives raise or lower the signal
Chain of Heat shock factor protein 1 (Homo sapiens) (Q00613 whole entry, looked up, the tested form may be a part): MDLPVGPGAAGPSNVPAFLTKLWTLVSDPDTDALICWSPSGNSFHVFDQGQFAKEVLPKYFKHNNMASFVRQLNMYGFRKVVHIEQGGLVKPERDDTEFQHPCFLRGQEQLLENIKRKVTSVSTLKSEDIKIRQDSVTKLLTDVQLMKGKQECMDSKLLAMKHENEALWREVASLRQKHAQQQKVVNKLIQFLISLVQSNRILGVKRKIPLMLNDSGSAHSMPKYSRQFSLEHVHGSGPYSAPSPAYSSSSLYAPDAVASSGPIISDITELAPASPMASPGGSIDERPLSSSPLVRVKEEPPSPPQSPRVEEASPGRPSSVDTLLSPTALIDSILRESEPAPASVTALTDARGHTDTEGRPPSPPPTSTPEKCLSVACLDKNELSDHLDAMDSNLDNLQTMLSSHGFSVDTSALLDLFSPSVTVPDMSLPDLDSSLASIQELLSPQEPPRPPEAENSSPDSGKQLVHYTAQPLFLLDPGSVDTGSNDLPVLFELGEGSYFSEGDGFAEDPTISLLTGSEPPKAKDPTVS
Outline: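 Endogenous transcription factor activity captured via cis-promoter reporter units transfected into HepG2; treatment lasted 24 h. Fluorescence intensity of reporter fragments analysed with bidirectional curve fitting, DMSO baseline.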

[7] = ATG_MRE_CIS: Attagene CIS-FACTORIAL HepG2 Assay for human Metal Responsive Element (MRE) (AID 2282954); conditions: HepG2 MRE cis-reporter transcription, Attagene multiplex; actives raise or lower the signal
Outline: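 After a 24 h chemical exposure, transiently transfected HepG2 cells yield RNA whose reporter sequences are amplified, FAM-labelled and sized by capillary electrophoresis. Curves are fitted bidirectionally relative to DMSO.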

[8] = ATG_PBREM_CIS: Attagene CIS-FACTORIAL HepG2 Assay for human Phenobarbital-responsive Enhancer Module (PBREM) (AID 2282955); conditions: HepG2 PBREM cis-reporter, Attagene multiplexed transcription; actives raise or lower the signal
Outline: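 Reporter mRNA read by RT-PCR, 6-FAM primer extension, HpaI digestion and capillary electrophoresis. Transfected HepG2 cells, 24 h compound exposure. Gain or loss of signal fitted bidirectionally relative to DMSO baseline.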

[9] = biological target: Hypoxia-inducible factor 1-alpha (Homo sapiens) (UniProt Q16665); experiment: ATG_HIF1a_CIS: Attagene CIS-FACTORIAL HepG2 Assay for human Hypoxia Inducible Factor 1 (HIF1A) (AID 2282951); conditions: HepG2 Attagene cis-factorial HIF1a reporter transcription; actives raise or lower the signal
Chain of Hypoxia-inducible factor 1-alpha (Homo sapiens) (Q16665 whole entry, looked up): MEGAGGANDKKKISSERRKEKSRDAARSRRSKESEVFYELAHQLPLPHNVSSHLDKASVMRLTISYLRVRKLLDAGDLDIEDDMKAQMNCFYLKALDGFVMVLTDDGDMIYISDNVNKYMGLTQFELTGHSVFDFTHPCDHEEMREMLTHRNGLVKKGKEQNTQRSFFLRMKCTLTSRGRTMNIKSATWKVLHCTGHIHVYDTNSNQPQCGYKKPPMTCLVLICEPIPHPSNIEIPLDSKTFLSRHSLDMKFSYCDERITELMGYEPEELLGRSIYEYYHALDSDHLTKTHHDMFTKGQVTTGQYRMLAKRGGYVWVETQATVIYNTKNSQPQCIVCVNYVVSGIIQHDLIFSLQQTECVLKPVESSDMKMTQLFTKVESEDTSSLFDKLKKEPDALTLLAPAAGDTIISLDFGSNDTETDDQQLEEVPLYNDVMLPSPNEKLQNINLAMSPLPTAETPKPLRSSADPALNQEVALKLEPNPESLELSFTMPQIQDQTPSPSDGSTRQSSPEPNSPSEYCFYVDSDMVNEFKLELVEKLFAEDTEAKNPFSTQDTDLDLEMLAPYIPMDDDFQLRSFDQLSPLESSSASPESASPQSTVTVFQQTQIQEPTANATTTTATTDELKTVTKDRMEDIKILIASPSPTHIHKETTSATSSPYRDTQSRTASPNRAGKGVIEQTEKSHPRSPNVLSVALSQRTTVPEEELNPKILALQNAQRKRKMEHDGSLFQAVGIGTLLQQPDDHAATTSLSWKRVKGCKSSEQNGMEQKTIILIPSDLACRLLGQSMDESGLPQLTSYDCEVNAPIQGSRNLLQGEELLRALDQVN
Outline: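 RT-PCR/capillary electrophoresis fluorescence readout of reporter transcripts from endogenous-TF-driven cis elements in transfected HepG2 cells, 24 h exposure; activity fitted in both directions against DMSO controls.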

Measured: AC50

S=C(NC1CCCCC1)NC1CCCCC1
inactive: [1] | [2] | [3] | [4] | [5] | [6] | [7] | [8]

O=c1c2ccccc2nnn1CCl
inactive: [1] | [2] | [3] | [4] | [5] | [6] | [8]

CCCCCCCCC(=O)OCC
inactive: [1] | [3] | [4] | [9] | [5] | [6] | [7]

O=C(O)CCCC[C@@H]1SC[C@@H]2NC(=O)N[C@@H]21
inactive: [1] | [2] | [3] | [4] | [5] | [6] | [7] | [8]

CCCCCC/C=C/C=O
inactive: [1] | [2] | [3] | [4] | [9] | [5] | [8]

CC(C)c1ccc(C#N)cc1
inactive: [1] | [2] | [3] | [4] | [5] | [6] | [7] | [8]

O=C1CCCC1
inactive: [1] | [3] | [4] | [9] | [5] | [6] | [7]

CCC(=O)Oc1ccc(/C(CC)=C(\CC)c2ccc(OC(=O)CC)cc2)cc1
active: [2] 16.9 µM | [6] 29.1 µM | [7] 30.6 µM
inactive: [1] | [3] | [4] | [5]

CC(=O)OCC(=O)[C@@]12N=C(C)O[C@@H]1C[C@H]1[C@@H]3CCC4=CC(=O)C=C[C@]4(C)[C@H]3[C@@H](O)C[C@@]12C
inactive: [2] | [3] | [4] | [5] | [6] | [7] | [8]
active: [1] 0.189 µM

CCN(CC)c1ccc(C(=O)c2ccccc2C(=O)O)c(O)c1
inactive: [1] | [2] | [3] | [4] | [5] | [6] | [7]
active: [8] 1.89 µM

COC(=O)c1cc(Cl)ccc1[N+](=O)[O-]
inactive: [1] | [2] | [3] | [4] | [9] | [5] | [8]

O=C(O)CCCCCCCCCC(=O)O
inactive: [1] | [3] | [4] | [9] | [5] | [6]

C[C@]12CCC(=O)C=C1CC[C@@H]1[C@@H]2C(=O)C[C@@]2(C)[C@H]1CC[C@]2(O)C(=O)CO
inactive: [1] | [2] | [3] | [4] | [5] | [6] | [7] | [8]

CC(C)CCCC(C)CC=O (stereo unspecified)
inactive: [2] | [3] | [4] | [9] | [5] | [6] | [7]

N[C@H]1C(O)O[C@H](CO)[C@H](O)[C@@H]1O (stereo partly specified)
inactive: [2] | [3] | [4] | [9] | [5] | [6] | [7] | [8]

C=C(C)[C@H]1CC=C(C)CC1
inactive: [2] | [3] | [4] | [9] | [5] | [6] | [7] | [8]

Nc1ccc2cc3ccccc3cc2c1
inactive: [1] | [3] | [4] | [5] | [6] | [7] | [8]

CCCCC/C=C\C/C=C\CCCCCCCC(=O)OC
active: [2] 80.7 µM | [6] 153 µM
inactive: [3] | [4] | [9] | [5] | [7] | [8]

CCC(C)(C)C1CCCCC1OC(C)=O (stereo unspecified)
inactive: [3] | [4] | [9] | [5] | [6] | [7] | [8]

CCOc1ccc(N)c([N+](=O)[O-])c1
inactive: [3] | [4] | [9] | [5] | [6] | [7] | [8]

COC(=O)c1c(C)cc(O)c(C)c1O
inactive: [2] | [3] | [4] | [9] | [5] | [6] | [7] | [8]

CC1=CC[C@H]2C[C@@H]1C2(C)C
inactive: [2] | [3] | [4] | [9] | [5] | [6] | [7]

O=CN1CCCCC1
inactive: [2] | [3] | [4] | [9] | [5] | [6] | [7] | [8]

CCCCCCC1(C)CCC(=O)O1 (stereo unspecified)
inactive: [2] | [3] | [4] | [9] | [5] | [6] | [7] | [8]

O=C(C=Cc1ccccc1)OCc1ccccc1
inactive: [1] | [3] | [4] | [9] | [5] | [6] | [7] | [8]

N#CCc1ccc(Cl)cc1Cl
inactive: [2] | [3] | [4] | [9] | [5] | [6] | [7] | [8]

CCOC(=O)N1CCC(=C2c3ccc(Cl)cc3CCc3cccnc32)CC1
inactive: [1] | [3] | [4] | [5] | [6]
active: [9] 7.91 µM | [7] 10.7 µM | [8] 0.933 µM

CC(C)(C)C(=O)CCc1ccc(Cl)cc1
inactive: [2] | [3] | [4] | [9] | [5] | [6] | [7] | [8]
